# The campaign covered roughly 4,100 compounds. About 1,600 (39%) were called active. Roughly 25% stayed inconclusive and do not appear here. Some of the results follow. Values without a mark were called inactive. Calls follow the shape of the dose curve; as a rule, active = well fitted inhibition curve with a large enough effect; inconclusive = small, poorly fitted or top-dose-only effect; inactive = no such curve, though single readings can be large or run the other way.
# Assay: qHTS Validation assay for Inhibitors of Plasmodium falciparum Dd2 growth in vitro; also: nearly all actives have a fitted effect of over 70% in size
# Details: P. falciparum Dd2 in RBCs, SYBR Green growth, 72 h; series mostly up to 28.7 µM; activity change, negative = inhibition: at the top concentration
# Method in brief: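 P. falciparum Dd2-infected red blood cells (2.5% hematocrit, 0.3% parasitemia) grown 72 h at 37 °C under 5% O2 with compounds in a titration, 29 uM to 0.5 nM final. Growth read as SYBR Green-1 fluorescence after ~16 h lysis; artesunate 300 nM as positive control.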
# % is scaled to controls: 0 for no effect and ±100 for the full control effect; potency is read from the fitted curve at half-maximal effect.
Structure (SMILES),"activity change, negative = inhibition",Potency
COc1cc(NC(=O)Cn2c(=O)n(CC3CCCO3)c(=O)c3ccccc32)cc(OC)c1 (stereo unspecified),13.1%,–
CCc1ccc(Oc2c(C(F)(F)F)oc3c(CN4CCCC(C)C4)c(O)ccc3c2=O)cc1 (stereo unspecified),–,1.33 µM (active)
COCCN1C(=O)CCc2cc(NC(=O)c3ccc4c(c3)OCO4)ccc21,-9.58%,–
CC1CCN(C(=O)CSc2nc(-c3ccc(C(C)C)cc3)no2)CC1,–,1.19 µM (active)
Cc1noc(CN(C)C(=O)C2C3C(=O)N(Cc4ccc(C)c(C)c4)C[C@@]34C=C[C@@H]2O4)n1 (stereo partly specified),30%,–
CCN(CC)CCC(c1ccc(N(C)C)cc1)c1c(O)cc(OC)cc1OC (stereo unspecified),–,3.35 µM (active)
COc1ccc(S(=O)(=O)N2CCC(Oc3ncccc3C(=O)N3CCOCC3)C2)cc1 (stereo unspecified),17.3%,–
COc1ccc(-c2cn(CCc3c[nH]c4ccccc34)nn2)cc1,15%,–
CC(C)c1cccc(NC(=O)C2CCN(C(=O)c3ncn4c3COC(c3ccccc3)C4)CC2)c1 (stereo unspecified),1.07%,–
COc1ccc(S(=O)(=O)N2CCC3(CC2)OCCN3S(=O)(=O)c2c(C)cc(C)cc2C)cc1,–,2.66 µM (active)
Cc1nc(-c2cccc(Cl)c2)n(CC(=O)NCc2ccc(F)cc2)c(=O)c1CCO,28.7%,–
Cc1nc(CN2C(=O)OC3(CCN(C(=O)c4ccc(Oc5ccccc5)cc4)CC3)C2(C)c2ccccc2)cs1 (stereo unspecified),–,13.3 µM (active)
Cc1nn(C)c2nc(-c3ccccn3)nc(N3CCC4(CC3)COC(=O)O4)c12,32.9%,–
CCOC(=O)c1cc(C)n(Cc2ccc(OCC)c(OC)c2)c1C,–,10.6 µM (active)
Cc1ccccc1OCCSc1nc2ccc(NC(=O)c3cccs3)cc2s1,–,5.31 µM (active)
Cc1ccc(NC(=O)Cn2cccc2-c2nc(-c3ccccc3)no2)c(C)c1,17.6%,–
CCN(C(=O)Cn1c(=O)n(Cc2ccc3c(c2)OCO3)c(=O)c2ccc(C(=O)NC3CCCCC3)cc21)c1cccc(C)c1,–,6.68 µM (active)
Nc1ccc2nc(-c3cccnc3)[nH]c2c1,-37.2%,–
CCOc1cccc(CC(=O)Nc2ccc3nc(N4CCCCC4)cc(C)c3c2)c1OCC,–,6.68 µM (active)
CCOC(=O)c1c(C)c(-c2ccccc2)n(CC(=O)NC2CCCCCC2)c1C,-7.27%,–
CCCCNc1nc2sc3c(c2c(=O)n1-c1cccc(Cl)c1)CCN(C)C3,–,9.44 µM (active)
CSc1nnc2c3c4c(sc3c(=O)n(-c3ccccc3)n12)CC(C)(C)OC4,1.3%,–
Oc1ccccc1CN[C@H]1[C@H](O)[C@@H](N2CCC(Cc3ccccc3)CC2)[C@@H]2OC[C@H]1O2,–,3.44 µM (active)

Structure (SMILES),"activity change, negative = inhibition",Potency
CCOC(=O)C1CCN(C(=O)Cn2cnc3sc(C)c(S(=O)(=O)N4CCOCC4)c3c2=O)CC1,54.6%,–
COC(=O)c1ccc(Nc2nnc(-c3ccc(C)c(S(=O)(=O)N4CCN(C)CC4)c3)c3ccccc23)cc1,–,8.41 µM (active)
N#Cc1ccc(C23CC4CC(CC(C4)C2)C3)[nH]c1=O,23.7%,–
Cc1oc2ccc(O)c(CN3CCCC(C)C3)c2c1C(=O)Nc1ccccc1 (stereo unspecified),–,2.11 µM (active)
O=C(Nc1ccc2c(N3CCCCC3)ncnc2c1)c1ccc(F)c(F)c1,–,4.73 µM (active)
COC(=O)[C@H]1[C@H]2C[C@@H]3c4[nH]c5cc(OC)ccc5c4CCN3C[C@H]2C[C@@H](OC(=O)/C=C/c2cc(OC)c(OC)c(OC)c2)[C@@H]1OC,–,5.31 µM (active)
COc1ccccc1N1CCN([C@H]2[C@@H]3OC[C@@H](O3)[C@@H](NCc3ccc(-c4ccccc4)cc3)[C@@H]2O)CC1,–,15 µM (active)
COc1ccc(Nc2cc(C)nc3ncnn23)cc1Cl,-25.8%,–
O=C(NC(=S)Nc1ccc2c(c1)OCCO2)c1ccccc1F,35%,–
Cc1ccc(C)c(Oc2c(C(F)(F)F)oc3c(CN4CCN(C)CC4)c(O)ccc3c2=O)c1,–,0.75 µM (active)
NNC(=O)CN1C(=O)Nc2ccc(Br)cc2C1c1ccccc1 (stereo unspecified),35.3%,–
Nc1nonc1-n1nnc(C(=O)N/N=C/c2ccc(Br)cc2)c1-c1ccc2c(c1)OCO2,–,0.422 µM (active)
COc1ccc(Nc2cc(C)nc(NCc3ccccc3)n2)cc1,–,13.3 µM (active)
Cc1ccccc1C(=O)N1CCCCC12Cc1ccccc1NC2=O (stereo unspecified),40.8% [at 43.1 µM],–
COc1cccc(CN2C(=O)OC3(CCN(Cc4ccc5c(c4)CCO5)CC3)C2(C)c2cccnc2)c1 (stereo unspecified),–,4.73 µM (active)
COc1ccc(NC(=O)Cn2cccc2-c2nc(-c3ccc(OC)c(F)c3)no2)cc1,–,4.73 µM (active)
Cc1cc(C)c(/C=C/c2onc(C)c2S(=O)(=O)N2CCC(C(=O)Nc3ccc(Cl)c(C(F)(F)F)c3)CC2)c(C)c1,–,10.6 µM (active)
COc1ccc(-c2noc(-c3cccn3CC(=O)Nc3ccccc3F)n2)cc1F,–,4.22 µM (active)
COc1ccc(-n2nc(C(=O)NCC(=O)N3CCN(c4ccccc4OC)CC3)c3ccccc3c2=O)c(OC)c1,–,2.11 µM (active)
Cn1c(=S)c2[nH]c(SCCN3CCCC3)nc2n(C)c1=O,-13.5%,–
Cc1ccc(C(=O)NC2CCCN(c3cc(-c4ccccc4)[nH]n3)C2)s1 (stereo unspecified),1.75%,–
CC(=O)Nc1cccc(C(=O)NC2CCCN(c3cc(-c4ccc(Cl)cc4)[nH]n3)C2)c1 (stereo unspecified),-18.7%,–
COc1nc(N(C)S(=O)(=O)c2ccc(C)cc2)nc(C)c1Br,21.9%,–
